Screens as filed in PubChem BioAssay.
KAT2A inh – qHTS Assay for Inhibitors of GCN5L2; Histone acetyltransferase KAT2A (Homo sapiens), Q92830; GCN5L2 HAT assay, ThioGlo1 CoA-SH fluorescence; Potency, µM (doses to about 58.9 µM), hits mostly inhibitors; hit rate 0.21% among 390,000; AID 504327, 2011
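Enzyme at 20nM final was mixed with library compounds for 15 min at room temperature. Peptide H3(1-25) at 75uM, acetyl-CoA at 70uM and ThioGlo1 at 50uM were then added. Plates were read immediately and after 20 min (Ex340nm/Em540nm).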
BAZ2B inh – qHTS Assay for Inhibitors of BAZ2B; Bromodomain adjacent to zinc finger domain protein 2B (Homo sapiens), Q9UIF8; hit rate 4.4% among 360,000; Potency, µM (top dose mostly 114 µM), hits mostly inhibitors; AID 504333, 2011; AlphaScreen BAZ2B-H3K14Ac peptide displacement; note: nearly all actives have a fitted effect of over 60% in size
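Protein-peptide AlphaScreen: BAZ2B 50 nM, b-H3K14Ac 50 nM, 1x PBS pH 7.4 + 0.01% Tween-20. Preincubation 30 min RT; cpd 30 min RT (top 110 uM); beads 20 min RT, light-protected.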
HP1b binding inh – HTS for Inhibitors of HP1-beta Chromodomain Interactions with Methylated Histone Tails | Chromobox protein homolog 1 (Homo sapiens), P83916 | AlphaScreen HP1-beta / biotin-H3K9me3 peptide binding | Potency, µM (series often up to 114 µM), hits mostly inhibitors | hit rate 0.56% among 390,000 | AID 540317, 2011; note: nearly all actives have a fitted effect of over 70% in size
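AlphaScreen: HP1-beta (50 nM) preformed 30 min with biotin-H3(1-18)K9me3 peptide (50 nM) in PBS pH 7.4, 0.01% Tween-20. Compound added for 30 min at RT, then streptavidin donor/nickel chelate acceptor beads (10 ug/mL) for 30 min.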
PI5P4Ka inh – qHTS for Inhibitors of phosphatidylinositol 5-phosphate 4-kinase (PI5P4K); Phosphatidylinositol 5-phosphate 4-kinase type-2 alpha (Homo sapiens), P48426; PI5P4Kalpha enzyme, ADP-Glo luminescence, 60 min; active compounds read low; max response, %; hit rate 1.2% among 330,000; active = max response of -50% or lower; inconclusive = between -30% and -50%; inactive = -30% or higher; note: value at the top dose of about 77 µM
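PI5P4Kalpha ADP-Glo assay; 5 microM ATP final; 60 min RT reaction; HEPES pH 7.4/EGTA/CHAPS, 5% DMSO; controls lacking substrate or enzyme; luminescent end-point.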
JMJD2A Tudor inh – qHTS Assay for Inhibitors of JMJD2A-Tudor Domain; AlphaScreen JMJD2A-Tudor / H3K4me3 peptide binding; Potency, µM (titrated, usually from 114 µM), most hits filed as inhibitors; hit rate 4.4% among 390,000; AID 504339, 2011; note: nearly all actives have a fitted effect of over 50% in size
PLK1 PBD inh – qHTS for Inhibitors of PLK1-PDB (polo-like kinase 1 - polo-box domain): Primary Screen; Plk1 PBD binding of FITC phosphopeptide, fluorescence polarization; Potency, µM, most hits filed as inhibitors; hit rate 2.8% among 360,000; AID 720504, 2013; note: series mostly up to about 57 µM; nearly all actives have a fitted effect of over 65% in size
Of the large screens only hits and unclear results are named; the others gave an inactive call. A selection: hits, their analogues and other compounds. The true share with any hit is near 7%. Unless noted, calls come from the whole dose curve; as a rule, active = well fitted curve in the direction sought with a large enough effect; inconclusive = small, poorly fitted or top-dose-only effect, or another doubt; inactive = no such curve, though single readings can be large; an effect the other way counts as inactive or inconclusive.

CCn1c(Nc2ccccc2Cl)nc2ccccc21	JMJD2A Tudor inh 45µM, PLK1 PBD inh 27µM
Cc1ccc(CNC(=O)c2cccc(-n3cnc4cccnc43)c2)cc1	none (no result: PI5P4Ka inh, PLK1 PBD inh)
CCN(CC)CCn1c2c(c(SCC(=O)Nc3ccccc3Cl)nc1=O)CCC2	none
CC1CCN(CC(=O)Nc2ccc(S(=O)(=O)NC3CC3)cc2)CC1	BAZ2B inh 50µM, HP1b binding inh inconclusive, JMJD2A Tudor inh 20µM
CCOC(=O)c1sc(=S)n(-c2ccccc2)c1N(C(C)=O)C(C)=O	BAZ2B inh inconclusive, PI5P4Ka inh -75.2
COc1ccc(NC(=O)c2c(NC(=O)COc3ccccc3)sc3c2CCCCC3)cc1	none (no result: PI5P4Ka inh, PLK1 PBD inh)
Cc1ccc(N2CCN(c3ncccc3[N+](=O)[O-])CC2)c(C)c1	BAZ2B inh 28.2µM, HP1b binding inh inconclusive, JMJD2A Tudor inh 39.8µM
O=C(NNC(=S)NCc1ccco1)c1ccccc1Br	none
CCOC(=O)C1Nc2ccc(C)cc2C2C=CCC12 (centres undefined)	PI5P4Ka inh inconclusive, JMJD2A Tudor inh 56µM (no result: KAT2A inh, BAZ2B inh)
CCc1ccc2c(c1)/C(=N/N(C)C(=S)NC)C(=O)N2	KAT2A inh inconclusive, BAZ2B inh 10µM, HP1b binding inh inconclusive, JMJD2A Tudor inh inconclusive
Cc1ccc2c(c1)N(CC(=O)NCCCN1CCOCC1)C(=O)C(C(C)C)O2 (centres undefined)	none
CC(=O)Nc1ccc(Sc2ncnc3scc(-c4ccccc4)c23)cc1	BAZ2B inh inconclusive, PLK1 PBD inh 6.7µM
Nc1nnc2c(n1)[nH]c1ccccc12	none (no result: PI5P4Ka inh, PLK1 PBD inh)
CC1CC(C)CN(Cc2nc(N)nc(Nc3ccc4ccccc4c3)n2)C1 (centres undefined)	BAZ2B inh 50µM
Oc1ccccc1C1Nc2cccc3cccc(c23)N1	BAZ2B inh 35µM, HP1b binding inh inconclusive, PLK1 PBD inh inconclusive
Cc1ccnc(NCc2ccc(Cl)cc2)c1	none
CC(C)n1c(NCc2ccc(N(C)C)cc2)nc2ccccc21	BAZ2B inh inconclusive, JMJD2A Tudor inh inconclusive
COc1ccccc1C1Nc2cccc3cccc(c23)N1	BAZ2B inh 50µM, HP1b binding inh inconclusive, JMJD2A Tudor inh 50µM
CCOC(=O)c1c(S(=O)(=O)N2CCC(C(=O)N3CCN(c4cc(C)ccc4C)CC3)CC2)c(C)n(C)c1C	BAZ2B inh inconclusive, JMJD2A Tudor inh inconclusive (no result: PI5P4Ka inh, PLK1 PBD inh)
O=[N+]([O-])c1cccnc1N1CCN(c2ccccc2F)CC1	BAZ2B inh inconclusive, HP1b binding inh inconclusive, JMJD2A Tudor inh 50.1µM
Cc1ccccc1OCCn1c(=S)[nH]c2c(N)ncnc21	HP1b binding inh inconclusive, JMJD2A Tudor inh 7.1µM
CCCCCC1(C(=O)OCC)CC(CSC(=N)N)OC1=O (centres undefined)	PLK1 PBD inh 30µM
CCOC(=O)Cc1csc(NC(=O)c2sc3nc4ccc(CC)cc4cc3c2N)n1	none
CCOc1ccc(NC(=O)Cn2cc(S(=O)(=O)NC)c(S(=O)(=O)NC)c2)cc1	none (no result: PI5P4Ka inh, PLK1 PBD inh)
CCOc1ccc(NC(=O)CN(C)C(=O)c2ccccc2Cc2ccccc2)cc1OCC	none
O=C(CNC(=O)c1ccc(Br)o1)Nc1ncccc1O	BAZ2B inh 79µM, JMJD2A Tudor inh inconclusive
Cc1cc(NC(=O)c2ocnc2C)no1	JMJD2A Tudor inh inconclusive, PLK1 PBD inh 23.8µM (no result: PI5P4Ka inh)
COc1ccc(OCC(=O)Nc2ccc3c(c2)nc(CN2CCCC2)n3C)cc1	PLK1 PBD inh 27µM
COc1ccc(-c2cc(N)n(S(=O)(=O)c3c(F)c(F)c(F)c(F)c3F)n2)cc1OC	BAZ2B inh inconclusive, PLK1 PBD inh 1.2µM (no result: PI5P4Ka inh)
COc1cccc(NC(=O)c2ccc(CNS(=O)(=O)c3ccc4c(c3)C(C)(C)C(=O)N4C)cc2)c1	BAZ2B inh inconclusive (no result: PI5P4Ka inh, PLK1 PBD inh)
